From PubChem
AmpC detergent – qHTS Inhibitors of AmpC Beta-Lactamase (assay with detergent). P00811. AmpC hydrolysis of nitrocefin, absorbance 480 nm, 0.01% Triton. Potency, µM (highest dose often 114 µM), actives largely listed as inhibitors. 370,000 compounds, 0.041% hits. AID 485294, 2010; further: nearly all actives have a fitted effect of over 25% in size
Target sequence (P00811 whole entry, looked up): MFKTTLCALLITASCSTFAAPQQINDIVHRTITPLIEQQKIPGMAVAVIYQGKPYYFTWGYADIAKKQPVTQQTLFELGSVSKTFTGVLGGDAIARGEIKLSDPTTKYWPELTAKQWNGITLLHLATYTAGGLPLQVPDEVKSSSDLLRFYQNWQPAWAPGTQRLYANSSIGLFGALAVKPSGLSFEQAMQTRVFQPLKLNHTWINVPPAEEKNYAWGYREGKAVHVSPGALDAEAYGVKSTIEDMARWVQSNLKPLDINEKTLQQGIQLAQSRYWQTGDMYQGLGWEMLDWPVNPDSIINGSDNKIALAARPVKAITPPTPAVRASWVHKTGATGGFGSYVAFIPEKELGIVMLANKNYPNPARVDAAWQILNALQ
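AmpC (5.3 nM in the dispensed reagent) in 20 mM phosphate pH 7.0 with 0.01% (detergent screen) or 0.0001% Triton X-100 was preincubated with compounds for 15 min at room temperature. Nitrocefin was then added from an 800 uM solution, and hydrolysis was followed at 480 nm.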
RE007 growth inh – qHTS Assay for Inhibitors of the HIV-1 protein Vpr; S. pombe RE007 Vpr strain, BacTiter-Glo ATP luminescence, 24 h; Potency, µM (series often up to 92.2 µM), hits mostly inhibitors; 360,000 compounds, 0.21% hits; active means well fitted falling curve with a large enough effect; inconclusive means small, poorly fitted or top-dose-only effect; inactive means no such curve, though single readings can be large or run the other way; further: nearly all actives have a fitted effect of over 50% in size
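Fission yeast RE007 carrying one integrated HIV-1 vpr copy, seeded at OD 0.01 in PMG+AL medium with 23 nL pinned compound. Grown 24 h at 30 degrees; viability read by BacTiter-Glo luminescence after 5 min.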
TbPYK inhibitor – qHTS of Trypanosoma Brucei Inhibitors. TbPYK enzyme, Kinase-Glo Plus ATP luminescence, 45 min. Potency, µM (doses to about 76.8 µM), most hits filed as inhibitors. 410,000 compounds, 0.12% hits; further: nearly all actives have a fitted effect of over 50% in size
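In this concentration-response screen, enzyme-free wells defined baseline while DMSO plates tracked drift. Each reaction combined TbPYK, substrate, compound and 130 uM ADP for 45 min at room temperature. Kinase-Glo Plus luminescence gave the signal.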
AmpC inh no detg – qHTS Inhibitors of AmpC Beta-Lactamase (assay without detergent); AmpC nitrocefin hydrolysis, absorbance 480 nm, 0.0001% Triton; P00811; 330,000 compounds, 0.52% hits; Potency, µM (titrated, usually from 57.1 µM), usual class: inhibitors; AID 485341, 2010; further: nearly all actives have a fitted effect of over 20% in size
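AmpC (5.3 nM in the dispensed reagent) in 20 mM phosphate pH 7.0 with 0.01% (detergent screen) or 0.0001% Triton X-100 was preincubated with compounds for 15 min at room temperature. Nitrocefin was then added from an 800 uM solution, and hydrolysis was followed at 480 nm.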
Sm TGR block – qHTS Assay for the Inhibitors of Schistosoma Mansoni Peroxiredoxins | purified TGR, DTNB reduction, TNB absorbance 405 nm | 360,000 compounds, 3% hits | Potency, µM (series often up to 114 µM), actives largely listed as inhibitors; further: nearly all actives have a fitted effect of over 60% in size
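Kinetic colorimetric format: TGR-catalysed, NADPH-driven DTNB reduction monitored via TNB absorbance. Enzyme dispensed at 20 nM; compound exposure 15 min at room temperature before reaction start.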
SARS PLpro yeast – qHTS of Yeast-based Assay for SARS-CoV PLP; S. cerevisiae expressing SARS-CoV PLpro, growth rescue; Potency, µM (highest dose often 32.9 µM), actives largely listed as activators; 330,000 compounds, 0.19% hits; calls by dose curve; further: nearly all actives have a fitted effect of over 55% in size
Numbers stand for hits; – = inactive; ? = inconclusive; · = not tested or not shown; ! = not active in a repeat; [ ] = dose if it differs, or a comment. In the library only some 3.3% were active in any assay of this set; here they are far more common. Unless noted, the call rests on the fitted dose curve; in most records, active means well fitted curve in the direction sought with a large enough effect; inconclusive means small, poorly fitted or top-dose-only effect, or another doubt; inactive means no such curve, though single readings can be large; an effect the other way counts as inactive or inconclusive.

SMILES	AmpC detergent	RE007 growth inh	TbPYK inhibitor	AmpC inh no detg	Sm TGR block	SARS PLpro yeast
O=C(CCNc1cccc(Cl)c1)c1cccs1	–	?	–	–	5.6µM	–
Cc1nn(C(=O)c2cccc(F)c2)c(C)c1S(=O)(=O)N1CCOCC1	–	·	–	·	?	·
Cc1cc(C)c(C#N)c(OCc2ccc(Cl)nc2)n1	–	–	–	–	89µM	–
CCOC(=O)C1=C(C)N(c2ccccc2)C(=O)/C1=C\c1cccs1	?	–	–	–	–	–
O=C(NCCc1ccc(Cl)cc1)c1ccc2c(c1)N(Cc1ccccc1)C(=O)CS2	–	·	–	·	–	·
Cc1cccc(C)c1OCc1cc(=O)n2ccsc2n1	–	·	–	·	–	·
N=c1sccn1CC(=O)Nc1ccc(Cl)cc1[N+](=O)[O-]	–	–	–	–	40µM	–
COc1ccc(N2CC(C(=O)N3CCC(c4nc5ccccc5[nH]4)CC3)CC2=O)cc1 (stereo not given)	–	–	–	–	–	–
CCCOc1ccc(/C=C/C(=O)Nc2ccc([N+](=O)[O-])cc2)cc1	–	–	–	–	–	–
COc1cc(NC(=O)C2CCC(CNc3c(N4CCCCC4)c(=O)c3=O)CC2)cc(OC)c1 (stereo not given)	?	–	–	50.1µM	–	–
CCOC(=O)c1ccc(NC(=O)CCc2c(C)nc3c(c(C)nn3C)c2C)cc1	–	·	–	·	–	·
N#C/C(=C/c1ccc(Br)o1)C(N)=S	–	·	·	–	3.5µM	–
CCSc1nnc2c(n1)OC=Nc1ccc(Br)cc1-2	–	–	–	–	–	–
N=c1sccn1CC(=O)Nc1ccc(S(N)(=O)=O)cc1	–	–	–	–	45µM	–
CCN(CC)CCOC(=O)c1ccc(N)cc1Cl	·	·	–	·	·	·
CCCCc1ccc(-n2nc3ccc(NC(=O)c4cc5ccccc5o4)cc3n2)cc1	–	·	–	·	–	·
CCOC(=O)/C=C/C(=O)Nc1ccc(S(=O)(=O)Nc2c(C)cc(C)cc2C)cc1	?	–	–	–	–	–
COCCCNC(=S)NC1CC2CCCC(C1)N2Cc1ccco1 (stereo not given)	–	–	–	1.8µM	–	–
COc1ccc(CCNC(=O)c2oc(=O)c3ccccc3c2-c2ccccc2)cc1OC	–	·	–	·	–	·
C=C1C(=O)C=C2CN(C(=O)c3ccccc3)[C@@](Cc3ccc(F)cc3)(C(=O)OC)[C@@H]12	–	–	?	–	10µM	–
Cc1ccc(NCCC(=O)c2ccc(Cl)cc2)cc1C	–	–	–	–	?	–
COC(=O)c1ccc2c(=O)[nH]c(CN3c4ccccc4CC3C)nc2c1 (stereo not given)	–	–	–	–	7.08µM	–
CCOc1ccc(-c2nc(Cn3c(=O)cc(C)c4c(C)nn(-c5ccc(C)cc5)c43)c(C)o2)cc1	–	·	–	·	–	·
CC(=O)C1=C(C)NC(SCC(N)=O)=C(C#N)C1C (stereo not given)	–	–	8.91µM	–	–	–
NC(=O)CSc1oc(-c2ccco2)nc1S(=O)(=O)c1ccc(Br)cc1	–	–	–	–	18µM	–
SMILES	AmpC detergent	RE007 growth inh	TbPYK inhibitor	AmpC inh no detg	Sm TGR block	SARS PLpro yeast
CCn1c(=O)c(C(=O)NNC(=O)c2cccc(Cl)c2)c(O)c2ccccc21	–	–	–	–	–	–
COc1ccc(-c2cc3nc(C)cc(N)n3n2)cc1	–	15.8µM	22.4µM	–	–	–
O=S(=O)(CCSc1ccccn1)c1nc2ccccc2s1	–	?	–	–	0.79µM	–
Cc1ccc(C=C2C(=O)c3ccccc3C2=O)o1	–	–	?	–	–	?
Cc1cc(NS(=O)(=O)c2ccc(NC(=O)/C=C/c3ccccc3)cc2)nc(C)n1	·	–	–	–	·	–
Fc1cc(F)cc(-c2c(-c3ccccc3)ncc3ccc(F)cc23)c1	–	–	–	–	45µM	–
Cn1cnc([N+](=O)[O-])c1Sc1nnc(-c2cccnc2)n1C	–	–	–	–	0.45µM	–
CCOC(=O)C1(CCOC)CCN(Cc2ccccc2-c2ccco2)CC1	–	–	–	–	35.5µM	–
Fc1ccc(Br)cc1C1C=C(c2cccnc2)Nc2ncnn21 (stereo not given)	–	–	–	–	–	–
Cc1cccc(CC(=O)NC2CC(=O)N(c3cccc(F)c3)C2)c1 (stereo not given)	–	·	–	·	–	·
COC(=O)C1=C(C)NC(=O)/C1=C\c1ccc2c(c1)OCO2	?	?	–	–	35µM	–
Cc1ccc(Cc2c(C)nc3nc(SCC(=O)NCCC(C)C)nn3c2C)cc1	?	·	–	·	–	·
COc1ccc(C(=O)Nc2ccc(N(C)Cc3ccccc3)c(C(=O)O)c2)cc1	–	·	–	·	–	·
Cc1cc(C(F)F)nn1CC(=O)NC1C(=O)N2C(C(=O)O)=C(CSc3nnnn3C)CSC12 (stereo not given)	–	–	–	–	14µM	–
CCOC(=O)Cc1csc(NC(=O)Nc2ccc(Cl)cc2)n1	–	–	–	–	–	–
CCCNC(=S)N1CCC(C(=O)c2ccc(Cl)cc2)CC1	–	–	–	–	89µM	–
Cc1nn(C(=O)c2cccc(Cl)c2)c(C)c1S(=O)(=O)N1CCOCC1	?	·	–	·	20µM	·
CC(=O)N(c1ccc(Br)cc1)C1C=CS(=O)(=O)C1 (stereo not given)	?	–	–	?	–	–
COc1ccc(-n2nc(C(=O)N3CCCC(C)C3)c3c4ccccc4n(C)c3c2=O)cc1Cl (stereo not given)	–	·	–	·	–	·
CCOC(=O)c1cc(-c2ccc(F)cc2)n(CCC(=O)Nc2nc3cc(C)c(C)cc3s2)c1C	–	·	–[15.4 µM]	·	–	·
Cc1ccc(-n2nc(CO)c(C(=O)NCCCc3ccccc3)n2)cc1	–	·	–	·	–	·
COc1ccc(-c2cc3nc(C)cc(-c4ccc(OC)cc4)n3n2)cc1	–	–	–	–	–	–
CCOc1ccc(C(c2c(O)cc(C)n(Cc3ccco3)c2=O)N2CCCCC2)cc1 (stereo not given)	–	·	–	·	7.08µM	·
CC(/C=N/NC(=O)c1nnn(-c2nonc2N)c1CN(C)C)=C\c1ccco1	–	–	–	–	45µM	–
